Test results: PubChem BioAssay AID2289 (National Center for Advancing Translational Sciences (NCATS), 2010)
Hit rate of the full screen: of about 340,000 compounds, about 3,300 (0.97%) were called active. Another 9% or so got no clear call; they are omitted. Calls come from the whole dose curve; as a rule, active = well fitted inhibition curve with a large enough effect; inconclusive = small, poorly fitted or top-dose-only effect, or effect the other way; inactive = flat fitted curve, though single readings scatter. Some of the results follow.

Test: qHTS Assay for Modulators of miRNAs and/or Inhibitors of miR-21; note: nearly all actives have a fitted effect of over 55% in size
Conditions: HeLa miR-21-FLuc reporter, luciferase luminescence, 48 h; actives lower the signal
Outline: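 HeLa cells stably expressing CMV-driven firefly luciferase with a downstream miR-21 binding sequence, endogenously expressing miR-21, were treated with titrations (up to about 40uM final) for 48 hours at 37 degree Celsius. Luciferase luminescence was read after lysis.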
Potency is the fitted concentration of half-maximal effect.

Potency, active:
CC1=C(C)CC(C(=O)NCC(=O)c2ccccc2)C(C(=O)O)C1 (configuration not stated) 4.14 µM, COc1ccc(-c2noc(CSc3ccccc3)n2)cc1OC 11.7 µM, N#Cc1ccc(-c2cccnc2)nc1SCC(=O)c1ccccc1 5.85 µM, CC(=O)NCCC1CCCCN1C(=O)c1cc(COc2cc(C)ccc2C)on1 (configuration not stated) 7.36 µM, c1ccc(-c2cnc(-c3cccnc3)o2)cc1 13.1 µM, CCOc1ccc2c(c1)C(c1ccc(C)cc1)=NNC(c1ccc(C)cc1)=N2 8.26 µM, Cc1ccc2oc(=O)c(/C=C(\O)c3cccs3)nc2c1 4.65 µM, CCc1ccc(C(=O)Nc2cc(C)ccc2F)s1 6.56 µM, Cc1ccc(-c2nnc(-c3cccnc3)o2)cc1 4.65 µM, Cc1ccc(N(CC(=O)Nc2ccc3c(c2)OCCO3)S(C)(=O)=O)cc1 10.4 µM, CCCCCC(=O)Nc1ccc2ccccc2c1 4.65 µM, Cc1nn(-c2ccc(Br)cc2)c(=O)c2ccccc12 2.93 µM, CC(C)Oc1cccc(C(=O)NC(=S)Nc2cccnc2)c1 13.1 µM, O=C(NC1=NCCS1)c1ccc(C(F)(F)F)cc1 6.56 µM, Cc1nn(-c2ccc3ccccc3c2)c(=O)c2ccccc12 2.93 µM, N#Cc1ccc(-c2csc(NC3=NCCCCC3)n2)cc1 6.56 µM, COc1ccc(-c2csc(N=C(N)N)n2)cc1 8.26 µM, CCc1cc(C(=O)Nc2ccc(C)cc2Br)cs1 1.04 µM, Cc1ccc(NC(=O)c2cc3ccccc3oc2=N)cc1 0.0736 µM, CC(O)CNc1ncnc2cc(-c3ccc(F)cc3)sc12 (configuration not stated) 4.65 µM, COc1cc(C=O)ccc1OCc1cccc(Br)c1 14.7 µM, Cc1cccc(NC(=S)NNC(=O)c2csc(C)c2)c1 2.93 µM, CNC(C)C#Cc1ccc2c(=O)c3c(OC)cccc3oc2c1 (configuration not stated) 3.69 µM, COc1ccc(N=Nc2cc(C)ccc2O)cc1 0.521 µM, O=C1/C(=C/c2cccs2)CCC/C1=C\c1cccs1 1.65 µM, Cc1ccc2nc(-c3ccc(NC(=O)CN4C(=O)c5ccccc5C4=O)cc3)sc2c1 1.65 µM, CCCCSc1ncc(C(=O)OCC)c(N)n1 1.31 µM, COc1ccccc1CCCNC(=O)C1CCC(=O)N(Cc2ccccc2F)C1 (configuration not stated) 14.7 µM, CCOC(=O)CSc1nc2cc3c(cc2cc1C#N)OCCO3 0.147 µM, c1ccc(SCc2nc(-c3ccccn3)no2)cc1 2.82 µM, CCC(=O)c1ccc(OCc2ccc(C#N)cc2)cc1 9.27 µM, O=C1C=C(N2CCCCCC2)C(=O)N1c1ccc(Cl)cc1 5.21 µM, Cc1ccccc1OCCNC(=O)c1ccc2ccccc2n1 5.21 µM, Cc1cccc(-n2cnc(C(=O)NC3CCCCCC3)c2)n1 3.69 µM, CSc1n[nH]c(-c2ccc(C(F)(F)F)cc2)n1 7.36 µM, CCC(C)(C)C1CCc2[nH]nc(C(=O)N/N=C(\C)c3ccco3)c2C1 (configuration not stated) 2.61 µM, COC(=O)c1c(-c2cccs2)csc1NC(=O)COc1ccccc1 7.36 µM, CN(C)c1ccc(-n2cccc2/C=N/n2cnnc2)cc1 8.26 µM, CCn1c(SCc2nc3ccccc3s2)nnc1-c1ccccc1 16.5 µM, CCn1c(O)c(/C=C2\C=Nc3ccccc32)sc1=Nc1ccccc1 7.36 µM, Cc1ccc2scc(N3CCCCC3C)c(=O)c2c1 (configuration not stated) 14.7 µM, CC(=O)c1ccc(N/C=C\C(=O)c2ccc(C)cc2)cc1 1.31 µM, COc1ccc(C(=O)N/N=C(/C)c2ccc(N3CCCCC3)cc2)cc1 8.26 µM, O=C(Nc1nc2c(F)cc(F)cc2s1)c1ccc2c(c1)OCCO2 0.0826 µM, COc1cc(NC(=O)c2cc(-c3cccc(OC)c3)n[nH]2)cc(OC)c1 3.29 µM, CC(=O)c1sc(N/N=C\c2ccc(C)cc2)nc1C 3.29 µM, O=C(O)c1cc(N/N=C/c2c(O)ccc3ccccc23)ccc1Cl 2.07 µM, COc1ccc(Nc2nc(N)nc(CSC(=S)N3CCOCC3)n2)cc1 16.5 µM, O=C(CSc1ccccc1)NCCc1ccccc1 14.7 µM, Nc1c(-c2nc(-c3cccs3)no2)nnn1-c1cccc(F)c1 0.208 µM, CCCCCCOC(=O)c1ccc(OC(=O)c2cccnc2)cc1 6.56 µM, CCCCOc1ccc(-c2csc(N)n2)cc1[N+](=O)[O-] 1.47 µM, O=C(O)c1ccc(N/N=C/c2cccc3cccnc23)cc1 0.369 µM, COc1ccccc1/C=N/Nc1nncc2ccccc12 4.65 µM, Cc1ccc(NC(=O)c2ccc(OC(=O)COc3ccc(Cl)cc3C)cc2)cc1 1.47 µM, O=C(COc1ccc2c(c1)CCC2)N1CCc2ccccc21 3.29 µM, COc1cc2c(cc1NC(=O)Cc1ccc(C)cc1)oc1ccccc12 9.27 µM, COc1cccc(/C=C2\CCC(C3CCCC3)C2=O)c1OC (configuration not stated) 4.14 µM, Cn1c(N)c(C(=O)/C=C/c2ccccc2)c(=O)[nH]c1=O 5.85 µM, CSc1ccc(CNC(=O)c2ccc(NC(=O)c3nsc4ccccc34)cc2)cc1 0.585 µM, O=C(NC1CCCCC1)c1ccc(-c2cccc([N+](=O)[O-])c2)o1 1.31 µM, Cc1[nH]c2ccccc2c1/C=C/c1nc2ccccc2c(=O)[nH]1 1.31 µM, COc1ccc(C(=O)OCCc2ccc(O)cc2)cc1 6.56 µM, C=CCOc1cccc(/C=C/c2nc3ccccc3c(=O)[nH]2)c1 0.826 µM, CN(Cc1ccsc1)C(=O)CCc1nnc(CCCc2ccccc2)o1 11.7 µM, COc1ccc(C2Nc3ccccc3C(=O)N2c2ccc(C)cc2)cc1Cn1nnc2ccccc21 (configuration not stated) 6.56 µM, O=c1oc2ccccc2cc1-c1nc(-c2cccs2)no1 1.17 µM, Fc1cccc(CSc2ccc(-c3ccco3)nn2)c1 16.5 µM, CCN1CCN(c2ccc(NC(=O)c3ccccc3F)cc2Cl)CC1 2.93 µM, O=c1oc2ccccc2cc1-c1ccc(O)cc1 4.65 µM, COc1cc(C2NC(=O)c3c(sc4c3CCN(C)C4)N2)ccc1OC(=O)c1ccccc1 (configuration not stated) 13.1 µM, COc1ccc(-c2cc(=Nc3c(C)n(C)n(-c4ccccc4)c3=O)c3ccccc3o2)cc1 4.14 µM, CCOc1cc(CNC(=O)c2ccc(NC(=O)c3nsc4ccccc34)cc2)ccc1OC 0.585 µM, COc1ccc(OCC(=O)N/N=C(\C)c2cc3ccccc3o2)cc1 18.5 µM, Cc1ccc(OCC(=O)O/N=C(\N)c2ccncc2)c(C)c1 4.14 µM, Cc1cccc(OCCCn2c(=O)sc3ccccc32)c1 14.7 µM, COc1ccccc1-c1cnn2c(NC3CCCC3)cc(C)nc12 5.85 µM, O=C(Cc1ccccc1[N+](=O)[O-])NCc1ccc2c(c1)OCO2 10.4 µM, O=C(O)c1cccc(N/N=C/c2ccc(F)c(F)c2)c1 0.233 µM, Cc1cc(C=C2C(=O)c3ccccc3C2=O)c(C)n1C 18.5 µM, COc1ccc(-c2csc(N3C(=O)CNC3=S)n2)cc1 0.0585 µM, O=C(O)c1cc(N/N=C/c2ccc(-c3ccccc3)cc2)ccc1Cl 0.233 µM, COc1ccccc1-c1cc(C(=O)N2CCOCC2)no1 2.93 µM, O=[N+]([O-])c1cc(/C=N/O)ccc1Oc1ccccc1Cl 16.5 µM, CC(=O)c1sc(NC(=O)c2ccc(C(C)(C)C)cc2)nc1C 0.826 µM, COc1ccccc1-c1cnn2c(N3CCOCC3)cc(C)nc12 14.7 µM, Fc1cccc(Cl)c1CSc1nnc(-c2ccncc2)o1 14.7 µM, O=C(NC1CCCCC1)c1ccc(-c2ccccc2[N+](=O)[O-])o1 1.17 µM, Cc1ccc(-n2nc3cc(C)c(NC(=S)NC(=O)/C=C/c4ccco4)cc3n2)cc1 3.69 µM, COc1cc(C)ccc1OCCCOc1ccccc1Cl 6.56 µM, COc1ccccc1NC(=O)C/C(C)=N/NC(=O)c1ccccn1 1.85 µM, CCC(=O)Nc1ccc(-c2ccc(N3CCCCC3)nn2)cc1 4.14 µM, CCc1ccc(-n2nnc(-c3nc(-c4cccs4)no3)c2N)cc1 1.17 µM, O=c1c2ccccc2nc2sc3ccccc3n12 6.56 µM, CCCCNC(=O)c1cc(-c2ccc(F)cc2)on1 3.29 µM, O=C(NC(=S)Nc1ccc2ncccc2c1)c1ccccc1 6.56 µM, C/C(=N/NC(=O)c1ccc(C)s1)c1ccncc1 16.5 µM, CCOC(=O)c1sc(-c2ccccc2)cc1N 3.98 µM, Cc1ccc(SC[C@H](c2ccccc2)N2CCN(C)CCC2=O)cc1 9.27 µM, Cc1c(C(=O)OC2CCCC2C)[nH]c2c1C(=O)CCC2 (configuration not stated) 6.56 µM, CC1CCCN(c2nc3ccsc3c(=O)s2)C1 (configuration not stated) 8.26 µM, CC1CCc2c(C(=O)NCc3ccccn3)csc2C1 (configuration not stated) 11.7 µM
